In the library only some 2.6% were active in any assay of this set; here they are far more common.
PRMT1 FP inh: PRMT1 methyltransferase inhibitors, primary screen, biochemical, fluorescence polarization | Protein arginine N-methyltransferase 1 (Homo sapiens), Q99873 | 370,000 tested, 1.3% active | inhibition, % at 2.79 µM | recombinant PRMT1, activity-based probe fluorescence polarization;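 active means inhibition above about 21% made by adding two undisclosed values, limit read from the data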
SIAE inh: human SIAE inhibitors, primary screen, biochemical, fluorescence polarization, FP-Rh probe, 1536-well HTS. Sialate O-acetylesterase (Homo sapiens), Q9HAT2. AID 1053197, 2014. SIAE FP-Rh probe binding. inhibition, % at 9.66 µM. 370,000 tested, 0.69% active;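 active means inhibition above a cutoff: mean of compounds within the control limits plus 3 SD of those, cut at about 17% in these data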;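 further: 0% = plate median of compound wells and 100% = probe without SIAE protein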
PAD4 FP inh: human PAD4 inhibitors, primary screen, biochemical, fluorescence polarization, 1536-well format | Protein-arginine deiminase type-4 (Homo sapiens), Q9UM07 | inhibition, % at 6.36 µM | 330,000 tested, 0.41% active | recombinant PAD4, RCA probe fluorescence polarization;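 active means percent inhibition above a cutoff equal to the mean of all tested compounds plus 3 SD, cut at about 15% in these data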;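 further: 0% = PAD4 with RCA probe and DMSO and 100% = probe without PAD4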
Target sequence (Q9UM07 whole entry, looked up): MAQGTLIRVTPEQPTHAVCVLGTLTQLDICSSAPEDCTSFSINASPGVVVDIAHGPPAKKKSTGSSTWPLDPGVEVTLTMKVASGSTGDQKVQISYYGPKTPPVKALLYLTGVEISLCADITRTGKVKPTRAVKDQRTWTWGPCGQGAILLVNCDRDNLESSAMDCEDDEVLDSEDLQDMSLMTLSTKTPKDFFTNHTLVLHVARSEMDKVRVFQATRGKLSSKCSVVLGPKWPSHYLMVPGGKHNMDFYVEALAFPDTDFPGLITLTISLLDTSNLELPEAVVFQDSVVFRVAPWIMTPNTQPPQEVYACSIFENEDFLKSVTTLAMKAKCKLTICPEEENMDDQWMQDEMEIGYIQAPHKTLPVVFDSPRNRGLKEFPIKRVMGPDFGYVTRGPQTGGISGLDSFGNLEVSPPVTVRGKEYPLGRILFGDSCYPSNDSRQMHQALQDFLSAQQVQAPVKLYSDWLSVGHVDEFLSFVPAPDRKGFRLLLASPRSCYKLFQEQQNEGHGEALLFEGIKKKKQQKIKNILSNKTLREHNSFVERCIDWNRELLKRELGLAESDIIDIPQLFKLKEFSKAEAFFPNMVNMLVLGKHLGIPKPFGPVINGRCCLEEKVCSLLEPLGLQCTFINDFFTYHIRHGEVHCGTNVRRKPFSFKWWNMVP
Fam108B inh: mouse Fam108B serine hydrolase inhibitors, primary screen, counter-screen for RBBP9 inhibitor project, biochemical, fluorescence polarization. recombinant Fam108B, FP-Rh probe fluorescence polarization. inhibition, % at 9.51 µM. 300,000 tested, 0.33% active;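 active means inhibition above the screen mean inhibition plus 3 SD, computed separately per campaign, cut at about 18% in these data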;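 further: inhibitors lower polarization as less probe binds the enzyme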
PME-1 inh: PME-1 inhibitors via competitive probe labeling, primary screen, biochemical, fluorescence polarization, FP-Rh probe, HTS. Protein phosphatase methylesterase 1 (Homo sapiens), Q9Y570. 320,000 tested, 0.53% active. recombinant PME-1. inhibition, % at 5.9 µM. AID 2130, 2009;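 active means inhibition above the campaign mean of all compounds plus 3 SD, cut at about 26% in these data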;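 further: competitive labeling of PME-1 active site by serine hydrolase directed probe; 0% = PME-1 with DMSO and 100% = wells lacking PME-1 enzyme; inhibitors block probe labeling so polarization falls and inhibition rises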
TCR-CD3 inh: inhibitors of human TCR-CD3 interaction, primary screen, biochemical, fluorescence, TAMRA-labeled TCR probe; inhibition, % at 9.4 µM; 360,000 tested, 0.37% active; in the data active means inhibition above about 19%;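 further: recombinant mutant TCR 2C K166C tagged with TAMRA read by polarization; 0% = receptor in buffer alone and 100% = receptor with positive control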
Fam108b confirm: mouse Fam108b serine hydrolase inhibitors, confirmation, counter-screen for RBBP9 inhibitor project, biochemical, fluorescence polarization, triplicate | shares compounds with Fam108B inh | recombinant Fam108b, FP-Rh probe fluorescence polarization | inhibition, % at 9.51 µM | 930 tested, 44% active;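 active means inhibition above a limit from the primary screen, the mean over all compounds plus 3 SD, cut at about 19% in these data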;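 further: 0% = median of active Fam108b wells and 100% = catalytically dead S170A mutant; inhibitors free the probe so polarization falls as inhibition rises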
Fam108b inh: inhibition of mouse Fam108b by HTS hits, late-stage follow-up, biochemical, gel-based ABPP, soluble recombinant form. shares compounds with Fam108B inh. fluorophosphonate probe. inhibition, % at 20 µM. 260 tested, 44% active; in the data active means inhibition above about 40%
* marks the source's active call; other numbers are inactive results; nt = no result given; + = active, no number.

SMILES	PRMT1 FP inh	SIAE inh	PAD4 FP inh	Fam108B inh	PME-1 inh	TCR-CD3 inh	Fam108b confirm	others
CC(C)C[C@@H](CO)N1Cc2nnn(Cc3ccccc3)c2-c2ccccc2S1(=O)=O	-0.3	-4.0	nt	nt	nt	nt	nt
NC(=O)c1ccc(N=C2C(=O)Nc3ccc([N+](=O)[O-])cc32)cc1	1.0	-3.4	-2.1	24.4*	3.2	-0.5	4.4
O=C1c2ccccc2-c2onc3ccc(NCc4ccco4)c1c23	nt	nt	89.3*	106.5*	120.2*	nt	134.8*	Fam108b inh=30.0
O=[N+]([O-])c1cc(N=Nc2ccc3ccccc3c2)ccc1O	3.5	-0.7	-4.5	21.6*	10.4	-8.3	12.8
Brc1cccc(C2Nc3cccc4cccc(c34)N2)c1	9.9	6.8	-0.1	21.9*	17.4	-12.0	0.2
O=C(Nc1cccc(-c2csc(Nc3ccc(Cl)cc3)n2)c1)c1ccccc1	4.0	-6.1	-1.9	24.1*	1.3	0.1	19.6*
C/C(=N\OCc1nc2ccccc2c(=O)n1/N=C/c1cc([N+](=O)[O-])ccc1O)c1ccccc1	-2.5	-11.3	-5.4	19.1*	0.4	23.1*	-9.5
CC(=O)CC[C@@H]1CC[C@]2(CCCN(S(C)(=O)=O)C2)O1	8.6	-1.9	nt	nt	nt	nt	nt
COc1ccc(/C=N/NC(=O)c2cccc([N+](=O)[O-])c2)cc1OS(=O)(=O)c1ccccc1	-2.0	-0.3	3.0	31.5*	2.4	-3.8	25.6*
COC(=O)[C@]12C[C@H](CC(=O)NCCC(C)C)C(=O)N(Cc3ccccc3)C1=C[C@H](COCc1ccccc1)O[C@@H]2C	3.4	8.8	nt	nt	nt	nt	nt
O=C(Nc1ccc(-c2nc3ccccc3o2)cc1)c1ccc(N2CCOCC2)c([N+](=O)[O-])c1	-1.9	-4.3	-1.1	19.5*	-2.6	8.3	1.3
CCN1/C(=C/c2ccc3cc(C)ccc3[n+]2C)Sc2ccc3sccc3c21	-0.5	-65.5	nt	nt	nt	-4.9	nt
Cc1cccc(Nc2nc(-c3ccc(O)cc3O)cs2)n1	2.5	15.7	-0.2	21.4*	20.6	-4.7	11.0
CC(=O)Nc1ccc(N2CCOCC2)c(S(=O)(=O)Nc2ccccc2Cl)c1	-2.4	2.2	nt	nt	nt	12.3	nt
O=C(CCc1ccccc1)N[C@H]1[C@@H](OC(=O)c2ccco2)CCC[C@@]12C(=O)N(Cc1ccccc1)c1ccccc12	-3.0	-2.3	nt	nt	nt	nt	nt
N#C/C(=C(/O)c1cc2ccccc2o1)c1nc2ccccc2s1	-2.8	-8.3	-2.6	21.9*	8.8	5.7	21.0*
CCCC[C@H]1C2CC(OC(=O)Nc3ccccc3OC)C(C2)[C@H]2CCCCN21 (stereo not given in full)	-2.2	1.7	nt	nt	nt	nt	nt
Cc1ccc(NC(=O)CN2C(=O)N/C(=C/c3cccn3-c3ccc(C(=O)O)cc3)C2=O)cc1	30.1*	0.7	5.4	43.5*	-9.6	11.1	39.4*	Fam108b inh=0.0
CC1CCN(C(=S)Nc2ccc(F)cc2)CC1	-0.9	3.2	1.6	-2.4	-6.5	-4.5	nt
COc1ccc2c(c1)C[C@@H]1CC(C)(C)CN1S2(=O)=O	-3.1	1.1	nt	nt	nt	nt	nt
O=[N+]([O-])c1ccc(O)c(Nc2ncnc3ccc(Br)cc23)c1	-0.8	-12.3	-0.6	20.3*	32.4*	1.6	10.9
COc1ccccc1CC(=O)NNS(=O)(=O)c1ccc([N+](=O)[O-])cc1	-0.1	-0.3	-5.9	21.3*	-4.0	-2.1	-13.4
CCn1c(CSc2nnc(-c3cccnc3)n2-c2ccccc2C)nc2cc(C(=O)O)ccc21	nt	nt	52.9*	69.5*	76.4*	nt	90.2*	Fam108b inh=0.0
CC1=Nc2ccccc2/C1=C\c1sc(Nc2ccc(C)cc2)nc1O	-1.1	14.8	-3.2	23.0*	51.9*	-1.0	5.2
O=c1c(=Cc2cc([N+](=O)[O-])cc([N+](=O)[O-])c2O)sc2nc3ccccc3n12	nt	nt	nt	nt	nt	nt	nt	Fam108b inh=20.0
SMILES	PRMT1 FP inh	SIAE inh	PAD4 FP inh	Fam108B inh	PME-1 inh	TCR-CD3 inh	Fam108b confirm	others
N#CC1=C(N)SC(N)=C(C#N)C1c1ccoc1	nt	nt	13.0	25.6*	-6.9	nt	-25.5
Cc1ccc(C(=O)N/N=C/c2ccc(-c3ccc(Br)cc3[N+](=O)[O-])o2)o1	3.1	10.1	0.4	19.1*	53.1*	9.0	-5.1
CC[C@H]1/C(=C/c2ccccc2)N2C(=O)C[C@H](c3ccccc3)N=C2N1C	-4.7	0.8	nt	nt	nt	nt	nt
Oc1cccc(Nc2nc(O)c(/C=C3\C=Nc4ccccc43)s2)c1	-15.6	-55.1	-22.2	44.5*	28.0*	-18.9	16.0
CC(C)(C)N1C(=O)Cc2c1nc(N)c1c(N)nc(N3CCCCC3CO)c(C#N)c21 (stereo not given)	nt	nt	9.8	39.8*	17.8	nt	90.5*
Cn1nnnc1SCC(=O)N1CCN(S(=O)(=O)c2ccccc2)CC1	0.8	-0.3	-7.6	-1.1	-1.6	2.7	nt
CCOc1cccc(-c2nnc(SCC(=O)Nc3ccc4c(c3)OCO4)n2N)c1	3.5	-1.4	nt	nt	nt	nt	nt
O=c1oc2c(O)c(O)cc3c(=O)oc4c(O)c(O)cc1c4c23	nt	nt	-4.0	54.7*	-19.8	nt	42.1*	Fam108b inh=0.0
COc1ccc(C(=O)N/N=C(\C)c2ccc3c(c2)C2C=CCC2C(c2ccccc2)N3)cc1 (stereo not given)	nt	nt	-8.4	20.4*	17.4	nt	-3.4
COC[C@@H]1CCCN1c1cccc2c1S(=O)(=O)N1CC[C@H](C1)O2	1.6	5.6	nt	nt	nt	nt	nt
COC(=O)c1ccccc1NC(=S)NC(=O)COc1ccccc1	1.0	-1.3	-4.0	-1.1	-1.1	1.0	nt
CC1(c2nnnn2Cc2ccccc2)CCCC(=O)N1Cc1cccs1 (stereo not given)	-3.2	-2.8	nt	nt	nt	nt	nt
O=C(O)c1ccc2c(c1)[C@@H]1C=CC[C@@H]1[C@H](c1ccccn1)N2	70.2*	17.3*	0.0	38.7*	-34.5	24.8*	+	Fam108b inh=0.0
COC(=O)[C@@]12CCCCC3=C1N(CCC3)C(=O)[C@H]2CC(=O)N1CCOCC1	2.9	-2.8	nt	nt	nt	nt	nt
O=C(Oc1ccc2ccc(=O)oc2c1)c1ccc([N+](=O)[O-])cc1	0.7	4.7	2.6	2.4	-1.2	1.8	nt

Source: PubChem BioAssay
